Test system: Plasmodium falciparum
Assay: GSK_TCMDC: Inhibition of Plasmodium falciparum Dd2 in whole red blood cells, using parasite LDH activity as an index of growth. Test compounds present at 2uM
Assay type: functional

Row | SMILES | Inhibition [%]
1 | COC(=O)c1sc(-c2ccc(Cl)cc2)cc1N(CCCN1CCC(N2CCCCC2)CC1)S(=O)(=O)c1ccc(C)cc1 | 86
2 | Cc1cc(N/N=C/c2ccccc2[N+](=O)[O-])c2ccc(F)cc2n1 | 100
3 | Cc1cc(NC(=O)Nc2ccc3sccc3c2)c2ccccc2n1 | 57
4 | Nc1ncc(-c2ccc3nccc(-c4ccncc4)c3c2)cc1S(=O)(=O)N1CCCCC1 | 100
5 | Cc1cc2ccccc2n1CC(=O)N1CC(C(=O)N2CCCCC2)Oc2ccccc21 (centres undefined) | 77
6 | Cc1cc(N[C@@H](Cc2ccccc2)C(=O)NC2CCCC2)nc(Nc2ccccc2)n1.O=C(O)C(F)(F)F | 82
7 | CC(C)(C)c1ccccc1OC(=O)c1ccccc1 | 2
8 | C[C@@H](CNc1ccnc(Nc2ccc3[nH]c(=O)[nH]c3c2)n1)c1ccccc1 | 1
9 | Cc1ccc(CN2CCCN(Cc3cccc(NC(=O)c4cc5ccccc5s4)c3)CC2)cc1C.O=C(O)C(F)(F)F | 33
10 | COc1ccc2nccc([C@@H](O)CN3CCC(NCc4cc5ccccc5nn4)CC3)c2c1.O=C(O)C(=O)O | 16
11 | Cc1ccc(Nc2nc(C)cc(NC3CCCC3)n2)cc1 | 89
12 | COc1ccc2nccc([C@@H](O)CN3CCC(NC(=O)c4ccc(-c5ccc(C#N)cc5)cc4)CC3)c2c1 | 91
13 | Oc1c(C=Nn2cnnc2)sc2ccccc12 | 68
14 | O=C(O)C(F)(F)F.O=S(=O)(NCCN1CCCC1)c1ccc(-c2ccc(CNC3Cc4ccccc4C3)cc2)s1 | 97
15 | COc1cc2c(=O)c(Cc3ccc(Cl)cc3)c(C)[nH]c2cc1F | 28
16 | CCOCc1cnc(C)nc1NCC(=O)c1c(C)[nH]c2cc(C)ccc12.I | 76
17 | O=C(Cc1n[nH]c(=O)c2ccccc12)Nc1cccc(C(=O)Nc2cccc(C(F)(F)F)c2)c1 | 90
18 | O=C(O)C(F)(F)F.O=[N+]([O-])c1cccc(CNCC2CCC(CNCc3cccc([N+](=O)[O-])c3)CC2)c1 (centres undefined) | 76
19 | O=C(/C=C/c1ccc(Cl)c(Cl)c1)NCCCCCN1CCC(c2cn[nH]c2-c2ccccc2)CC1 | 0
20 | Nc1ncc(-c2cn[nH]c2)cc1-c1nc2cc(Cl)cnc2[nH]1 | 70
21 | CC(=O)N1N=C(c2ccc(F)cc2)Sc2c1nc(C1CCCCC1)n2C(C)=O | 9
22 | COc1ccc2ncc(Cl)c(CCN3C[C@H](CNCc4ccc5c(n4)NC(=O)CS5)[C@H](O)C3)c2n1.Cl | 16
23 | Cc1cc(N[C@@H](Cc2ccccc2)C(=O)NC2CCCC2)nc(NCCCOC(C)C)n1.O=C(O)C(F)(F)F | 43
24 | N#CN1CC[C@@H](NS(=O)(=O)Cc2ccc(Cl)c(Cl)c2)C1 | 94
25 | CC1CCc2sc(-c3nnc(SC(C)C(=O)N4CCCC4)o3)cc2C1 (centres undefined) | 94

Test system: HepG2
Assay: GSK_TCMDC: Percent inhibition of human HepG2 cell line. Test compounds present at 10uM.
Assay type: functional

Row | SMILES | Inhibition [%]
26 | CC(C)NCc1ccc(-c2cccc(-c3nc4cc(F)ccc4[nH]3)c2)cc1.O=C(O)C(F)(F)F | 14
27 | Cn1cnc2nc(NCCc3ccccc3)nc(NCc3cccc4ccccc34)c21 | 16
28 | Fc1ccc2[nH]c(-c3ccc(-c4ccc(CNCCc5ccncc5)cc4)s3)nc2c1.O=C(O)C(F)(F)F | 34
29 | Cc1ccc(S(C)(=O)=O)cc1/C=C/C(=O)O | 0
30 | Oc1cccc(/C=N/Nc2ccnc3cc(Cl)ccc23)c1 | 0
31 | COc1ccc(C2C(C(=O)Nc3ccc4c(c3)OCO4)c3cc(OC)c(OC)cc3C(=O)N2C)cc1 (centres undefined) | 12
32 | CCCC(C)NC[C@@H](O)[C@H](Cc1ccccc1)NC(=O)c1cc(C2CCCC2)cc(N2CCCCS2(=O)=O)c1.Cl (some centres undefined) | 8
33 | CCN(CC)CCNc1ccnc2c3ccccc3n(C)c12 | 14
34 | Cc1ccc(/C=C2/SC(=Nc3ccccc3)NC2=O)c(C)c1 | 1
35 | CCOc1cc(C(=O)N[C@@H](Cc2ccccc2)[C@H](O)CNCc2cc(OC)cc(OC)c2)cc(N2CCCCS2(=O)=O)c1.Cl | 0
36 | CN1CCC(N(C)C(=O)C=Cc2cn(-c3ccccc3)nc2-c2cc3ccccc3o2)CC1.Cl | 38
37 | O=C(O)C(F)(F)F.c1cc(CN2CCN(c3ccncc3)CC2)cc(-c2cccc(-c3nc4ccccc4[nH]3)c2)c1 | 35
38 | CCOc1cc(C)ccc1C1CCN(CCCCNC(=O)c2cccc(-c3ccc(C(F)(F)F)cc3)c2)CC1 | 39
39 | O=C(c1cccs1)N1N=C(c2cccs2)CC1c1cccc([N+](=O)[O-])c1 (centres undefined) | 5
40 | COC(=O)c1sc(-c2ccc(Cl)cc2)cc1N(CCCN1CCC(N2CCCCC2)CC1)S(=O)(=O)c1ccc(C)cc1 | 25
41 | Cc1cc(N/N=C/c2ccccc2[N+](=O)[O-])c2ccc(F)cc2n1 | 32
42 | Cc1cc(NC(=O)Nc2ccc3sccc3c2)c2ccccc2n1 | 41
43 | Nc1ncc(-c2ccc3nccc(-c4ccncc4)c3c2)cc1S(=O)(=O)N1CCCCC1 | 25
44 | Cc1cc2ccccc2n1CC(=O)N1CC(C(=O)N2CCCCC2)Oc2ccccc21 (centres undefined) | 0
45 | Cc1cc(N[C@@H](Cc2ccccc2)C(=O)NC2CCCC2)nc(Nc2ccccc2)n1.O=C(O)C(F)(F)F | 3

Row | SMILES | Inhibition [%]
46 | CC(C)(C)c1ccccc1OC(=O)c1ccccc1 | 0
47 | C[C@@H](CNc1ccnc(Nc2ccc3[nH]c(=O)[nH]c3c2)n1)c1ccccc1 | 42
48 | Cc1ccc(CN2CCCN(Cc3cccc(NC(=O)c4cc5ccccc5s4)c3)CC2)cc1C.O=C(O)C(F)(F)F | 44
49 | COc1ccc2nccc([C@@H](O)CN3CCC(NCc4cc5ccccc5nn4)CC3)c2c1.O=C(O)C(=O)O | 5
50 | Cc1ccc(Nc2nc(C)cc(NC3CCCC3)n2)cc1 | 33
51 | COc1ccc2nccc([C@@H](O)CN3CCC(NC(=O)c4ccc(-c5ccc(C#N)cc5)cc4)CC3)c2c1 | 42
52 | Oc1c(C=Nn2cnnc2)sc2ccccc12 | 0
53 | O=C(O)C(F)(F)F.O=S(=O)(NCCN1CCCC1)c1ccc(-c2ccc(CNC3Cc4ccccc4C3)cc2)s1 | 47
54 | COc1cc2c(=O)c(Cc3ccc(Cl)cc3)c(C)[nH]c2cc1F | 13
55 | CCOCc1cnc(C)nc1NCC(=O)c1c(C)[nH]c2cc(C)ccc12.I | 8
56 | O=C(Cc1n[nH]c(=O)c2ccccc12)Nc1cccc(C(=O)Nc2cccc(C(F)(F)F)c2)c1 | 0
57 | O=C(O)C(F)(F)F.O=[N+]([O-])c1cccc(CNCC2CCC(CNCc3cccc([N+](=O)[O-])c3)CC2)c1 (centres undefined) | 39
58 | O=C(/C=C/c1ccc(Cl)c(Cl)c1)NCCCCCN1CCC(c2cn[nH]c2-c2ccccc2)CC1 | 28
59 | Nc1ncc(-c2cn[nH]c2)cc1-c1nc2cc(Cl)cnc2[nH]1 | 40
60 | CC(=O)N1N=C(c2ccc(F)cc2)Sc2c1nc(C1CCCCC1)n2C(C)=O | 4
61 | COc1ccc2ncc(Cl)c(CCN3C[C@H](CNCc4ccc5c(n4)NC(=O)CS5)[C@H](O)C3)c2n1.Cl | 2
62 | Cc1cc(N[C@@H](Cc2ccccc2)C(=O)NC2CCCC2)nc(NCCCOC(C)C)n1.O=C(O)C(F)(F)F | 0
63 | N#CN1CC[C@@H](NS(=O)(=O)Cc2ccc(Cl)c(Cl)c2)C1 | 13
64 | CC1CCc2sc(-c3nnc(SC(C)C(=O)N4CCCC4)o3)cc2C1 (centres undefined) | 1
